Only some compounds are listed: those with a hit (about 1.4% of all), similar ones and a draw of the others.
MenB inh: Mtb MenB enzyme inhibition; P9WNP5; MenB enzyme assay, absorbance read-out; inhibition, % (test concentration not listed); 100,000 compounds, 0.43% hits; in the data active = inhibition above about 21%, passing the limit was not always enough
AID504770: E. coli YBA685 growth inhibition, screen for V. cholerae RctB inhibitors. E. coli YBA685 rctB-dependent plasmid, OD600 growth, 3 h; stronger effect = lower value. z-score (concentration not given with the values). 130,000 compounds, 0.27% hits. AID 504770; in the data active = z-score below about -2, passing the limit was not always enough
MbtI inh: blocks the Mycobacterium tuberculosis siderophore enzyme MbtI. P9WFX0. purified MbtI enzyme, fluorescence intensity read-out. inhibition, % (concentration not given with the values). 100,000 compounds, 0.89% hits; in the data active = inhibition mostly above about 56%, no sharp cut-off; inactive = mostly below about 77%
PV pol inh: poliovirus RNA polymerase inhibition | 150,000 compounds, 0.66% hits | AID 588519 | P03300 | poliovirus polymerase elongation, fluorescence polarization; stronger effect = lower value | % elongation, % (compound at 16.7 µg/mL); in the data active = % elongation below about 90%
Target sequence (P03300 1749-2209 limits assumed): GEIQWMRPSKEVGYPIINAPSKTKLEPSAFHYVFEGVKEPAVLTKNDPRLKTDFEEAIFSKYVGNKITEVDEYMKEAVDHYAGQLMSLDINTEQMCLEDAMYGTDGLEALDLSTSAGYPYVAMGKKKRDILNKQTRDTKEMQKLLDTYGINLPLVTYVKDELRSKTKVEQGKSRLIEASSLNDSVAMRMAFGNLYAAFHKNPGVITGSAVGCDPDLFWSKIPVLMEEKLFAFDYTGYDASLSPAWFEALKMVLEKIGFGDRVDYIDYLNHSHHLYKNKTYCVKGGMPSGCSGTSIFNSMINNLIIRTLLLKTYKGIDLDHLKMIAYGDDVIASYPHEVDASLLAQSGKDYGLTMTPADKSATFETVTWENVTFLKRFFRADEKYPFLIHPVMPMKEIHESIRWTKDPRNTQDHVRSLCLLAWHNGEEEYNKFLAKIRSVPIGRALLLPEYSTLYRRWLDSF
* marks the source's active call; other numbers are inactive results; i = inactive; . = no result given.

SMILES	MenB inh	AID504770	MbtI inh	PV pol inh
COc1ccccc1/C=C1/SC(=S)NC1=O	.	0.15	-2	107
O=C(c1ccccc1)c1ccc(C(=O)O)c(C(=O)O)c1	46*	1.5	-1	103
c1ccc(-c2nnc3n2N=C(c2cccs2)CS3)cc1	-4	0	-10	105
N#Cc1ccc(Sc2ccc(C#N)c(C#N)c2)cc1C#N	-53	-0.85	100*	100
CCc1cc(=O)oc2cc(O)cc(O)c12	47*	0.05	-50	98
c1ccc(-c2nn3c(-c4ccccc4)nnc3s2)cc1	-3	0.5	19	101
Cc1ccc(-c2csc(Nc3ccc(C(=O)O)cc3)n2)c(C)c1	-20	0.3	.	90*
C=CCn1c(=S)sc2c(=O)n(Cc3ccc(Cl)cc3)cnc21	-39	-0.35	0	100
N#Cc1c(N)cc(N)[nH]c1=S	-1	-0.8	97*	104
Clc1cc2c(cc1Cl)Nc1cc(Cl)c(Cl)cc1N2	14	-0.15	95*	100
C=CCN1CC(c2nc3ccccc3n2C(C)c2ccccc2)CC1=O (configuration not stated)	7	-0.65	-7	99
Cc1cc2nc3ccc(=[N+](C)C)cc-3sc2cc1N	12	13	.	2.0*
CN(C(=O)CSc1nc2c(c(=O)[nH]1)CCC2)C1CCCCC1	-13	0.8	29	102
O=C(c1ccco1)N1CCN(C(=O)c2ccco2)CC1	-36	2.2	-6	104
O=C1C=C2N(c3ccccc3)CCOC2(O)c2ccccc21 (configuration not stated)	-48	-1.6	.	37*
C=CCn1c(SC)nc2c1c(=O)[nH]c(=O)n2C	-28	0.55	96*	99
Cc1ccc(NC(=O)CC2SC(=NC3CCCC3)NC2=O)cc1Cl (configuration not stated)	-1	-0.45	0	98
CCOc1ccc(/C=N/n2c(C)csc2=Nc2ccc(C)cc2)c(O)c1	-19	0.3	-5	108
N#Cc1ccc(-c2ccccc2)[nH]c1=O	-22	-0.9	i	100
Cn1c2ccccc2c2nnc(SCC(=O)N=C3NC(=O)CS3)nc21	.	0.75	.	.
S=C(c1ccc(-c2ccccc2)o1)N1CCN(c2ccccc2)CC1	2	-0.45	92*	68*
C=CC1=C(C(=O)O)N2C(=O)[C@@H](NC(=O)/C(=N\O)c3csc(N)n3)[C@H]2SC1 (stereo in doubt)	0	-5.1*	-4	100
Cc1nnc2c(Nc3ccc4c(c3)OCO4)nc3ccccc3n12	-4	-0.5	-3	98
O=C(Oc1ccc(Br)cc1F)C1CC(=O)N(c2ccc3c(c2)OCCO3)C1 (configuration not stated)	-33	-0.9	2	87*
S=c1sscc1-c1ccccc1	-77	0.45	.	53*
SMILES	MenB inh	AID504770	MbtI inh	PV pol inh
O=C(Cn1c(=O)c(CNc2ccccc2)cc2cc3c(cc21)OCCO3)Nc1ccccc1Cl	.	.	.	51*
CCc1ccc(CN2CCC(N3CCCCC3)CC2)cc1	-15	2	.	95
COc1cccc(C2C(C#N)=C(N)Oc3c2c(=O)n(C)c(=O)n3C)c1 (configuration not stated)	-42	-0.75	-20	101
COC(=O)c1cc(-c2ccc(Cl)cc2)on1	26	-0.4	.	101
N#CC(C#N)=CN1CCC(C(=O)c2ccccc2)CC1	-10	-0.45	-10	105
COC(=O)C1=NC=CN2CCS(=O)(=O)N=C12	-29	0.2	18	.
Cc1ccc(-c2n[nH]c(=S)n2C)cc1	1	1.6	73	101
Cc1ccc(/C=C/C(=O)OC(C)C(=O)c2cccc(Cl)c2)o1 (configuration not stated)	7	-0.45	26	98
CCc1ccc(N2COc3ccc(OC)cc3C2)cc1	19	1.1	13	100
O=C(Cn1c2ccccc2c2cn[nH]c(=O)c21)NCc1ccco1	0	-0.05	45	100
CCOC(=O)N1CCN(C(=O)c2cn(-c3ccc(OCC)cc3)c(=O)c3cc(OC)c(OC)cc23)CC1	-17	0.45	-5	99
CCOC(=O)c1ccc(-n2c(N)c(C(=O)N3CCCC3)sc2=S)cc1	-25	-1.1	93*	99
COc1ccc(CCN2C(=S)N(c3cccc(C(F)(F)F)c3)C(=O)C2CC(N)=O)cc1OC (configuration not stated)	-3	-0.5	.	101
CN(c1ccc(O)cc1)S(=O)(=O)c1ccccc1	.	2.2	-1	99
O=C1NC(=S)S/C1=C\c1ccccc1C(F)(F)F	.	2.8	.	.

Screening data as filed in PubChem BioAssay.
